Assay outcomes deposited in PubChem BioAssay by National Center for Advancing Translational Sciences (NCATS).
A selection: hits, their analogues and other compounds. The true share with any hit is near 17%.
TGFb inhibitor = qHTS for Inhibitors of TGF-b. HepG2 CAGA-GFP TGF-b/SMAD3 reporter, GFP fluorescence, 18 h; TGF-beta stimulated, 500 pg/mL final. Potency, µM (titrated, usually from 46.1 µM), inactives show top-dose activity, negative = inhibition, usual class: inhibitors. actives 1.2% (n = 410,000). AID 588855, 2011; note: % is set by controls: 0 for no effect and ±100 for the full control effect; nearly all actives have a fitted effect of over 65% in size
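Using HEPG2 CAGA-GFP reporter cells at 1000 cells/well, we pinned test compounds, stimulated with recombinant TGF-beta (500 pg/mL final) and measured total well GFP after 18 h.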
HepG2 viability = qHTS for Inhibitors of TGF-b: Cytotox Counterscreen. Potency, µM (series often up to 46.1 µM), inactives show at the top dose activity change, negative = cytotoxicity, usual class: cytotoxic. AID 588856, 2011. actives 0.76% (n = 410,000). HepG2 CAGA-GFP viability, ATP luminescence, 18 h
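CellTiter-Glo luminescence gave cytotoxicity after 18 hours at 37 degrees C. The cells were HepG2 CAGA-GFP in 1% FBS DMEM, stimulated with 500 pg/mL TGF-beta after compound addition. %Activity was normalised to no-cell wells (complete cell-killing) and DMSO (no toxicity), and curves were fitted and classified.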
DT40 TDP1 CPT = qHTS for Inhibitors of human tyrosyl-DNA phosphodiesterase 1 (TDP1): qHTS in cells in presence of CPT. chicken DT40 Tdp1-/-;hTDP1 cells + 20 nM CPT, ATP luminescence, 48 h. Potency, µM (top dose mostly 46.2 µM), for the others: at the highest dose activity change, negative = growth inhibition, hits mostly inhibitors. actives 12% (n = 420,000). AID 686979, 2013; note: % is set by controls: 0 for no effect and ±100 for the full control effect; nearly all actives have a fitted effect of over 55% in size
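Chicken DT40 Tdp1-/- cells stably complemented with human TDP1 were seeded at 400 cells/well in medium containing 20 nM camptothecin, exposed to pin-transferred compounds, and grown at 37 °C for at least 48 hr. Viability was read as ATP luminescence.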
ATXN2 expr inh = Primary qHTS for Inhibitors of ATXN expression. Potency, µM (top dose mostly 57 µM), inactives show at the top dose activity change, negative = inhibition, actives largely listed as inhibitors. HEK-293 ATXN2-luciferase reporter, luminescence, 24 h. AID 1745845, 2022. actives 0.72% (n = 360,000); note: % is set by controls: 0 for no effect and ±100 for the full control effect; nearly all actives have a fitted effect of over 55% in size
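qHTS (up to 57 uM final) was run with 24 h compound exposure of reporter cells at 37 °C. Each well was multiplexed: SteadyGlo luminescence measured ATXN2-luciferase expression after a fluorogenic Gly-Phe-AFC viability readout (25 uM final).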
DT40 TDP1 no CPT = qHTS for Inhibitors of human tyrosyl-DNA phosphodiesterase 1 (TDP1): qHTS in cells in absence of CPT | DT40 Tdp1-/- hTDP1 cells, no CPT, ATP luminescence, 48 h | Potency, µM (doses to about 46.2 µM), for inactives: at the highest dose activity change, negative = growth inhibition, usual class: inhibitors | actives 15% (n = 420,000) | AID 686978, 2013; note: % is set by controls: 0 for no effect and ±100 for the full control effect; nearly all actives have a fitted effect of over 55% in size
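Stably hTDP1-transfected Tdp1-null chicken DT40 cells were treated with library compounds minus camptothecin and grown for at least 48 hr at 37 °C, after which cellular ATP was quantified by luminescence.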
ATXN viability = Viability Counterscreen for Primary qHTS for Inhibitors of ATXN expression. S2 cells (HEK-293 line with an ATXN2-luciferase reporter) viability, CellTiter-Fluor protease fluorescence, 24 h. Potency, µM (highest dose often 56.7 µM), hits mostly cytotoxic. actives 0.49% (n = 400,000). AID 651635, 2014; note: nearly all actives have a fitted effect of over 40% in size
Active calls of the source: *. Calls come from the whole dose curve; as a rule, active = well fitted curve in the direction sought with a large enough effect; inconclusive = small, poorly fitted or top-dose-only effect, or another doubt; inactive = no such curve, though single readings can be large; an effect the other way counts as inactive or inconclusive. Potency is the fitted concentration of half-maximal effect.

Screening Cc1cccc(CN2CCN(C(=O)CN(C)C(C)C(=O)Nc3ccc(C(N)=O)cc3)CC2)c1 (configuration not stated) returned TGFb inhibitor 1%, HepG2 viability -1%, DT40 TDP1 CPT -18%, DT40 TDP1 no CPT -29% and ATXN viability inactive.
CC1CCCC12NC(=O)NC2=O (configuration not stated) was read as TGFb inhibitor 0%, HepG2 viability 0%, DT40 TDP1 CPT -24%, ATXN2 expr inh 0%, DT40 TDP1 no CPT 6% and ATXN viability inactive.
`CCOc1ccccc1NC(=O)c1ccc(F)c(S(=O)(=O)NCc2ccc3c(c2)OCO3)c1` gave TGFb inhibitor -20%, HepG2 viability -5%, DT40 TDP1 CPT -34% and DT40 TDP1 no CPT inconclusive.
For CCOc1ccc(Cc2n[nH]c(=S)n2Cc2ccccc2)cc1 the results were TGFb inhibitor inconclusive, HepG2 viability -35%, DT40 TDP1 CPT inconclusive, DT40 TDP1 no CPT 16µM* and ATXN viability inactive.
For Cc1ccc(CNCC(O)(c2ccc(F)cc2)c2ccc(F)cc2)cc1 the results were TGFb inhibitor inconclusive, HepG2 viability -112%, DT40 TDP1 CPT 21µM*, ATXN2 expr inh -32%, DT40 TDP1 no CPT inconclusive and ATXN viability inactive.
Screening COc1ccc(C(=O)Nc2ccccc2C(=O)NCc2cccnc2)cc1 returned TGFb inhibitor 8%, HepG2 viability -5%, DT40 TDP1 CPT 15µM*, ATXN2 expr inh -1%, DT40 TDP1 no CPT inconclusive and ATXN viability inactive.
Screening COc1ccc(-c2cc(-c3cccs3)c(C#N)c(SCC(=O)NCc3ccco3)n2)cc1 returned TGFb inhibitor 0%, HepG2 viability -2%, DT40 TDP1 CPT 1.8µM*, ATXN2 expr inh -30%, DT40 TDP1 no CPT 2.3µM* and ATXN viability inconclusive.
CC1(C(=O)NS(=O)(=O)C2CC2)CCCN(C(=O)c2ccc3c(c2)OCO3)C1 (configuration not stated) was read as TGFb inhibitor 5%, HepG2 viability 7%, DT40 TDP1 CPT 7.3µM*, ATXN2 expr inh 16%, DT40 TDP1 no CPT 5.8µM* and ATXN viability inactive.
`Cc1cc(C)cc(OCC(=O)Nc2ccc(S(=O)(=O)Nc3onc(C)c3C)cc2)c1` gave TGFb inhibitor -13%, HepG2 viability -11%, DT40 TDP1 CPT 2%, ATXN2 expr inh 10%, DT40 TDP1 no CPT -8% and ATXN viability inactive.
`CN(C(=O)CN(C)S(=O)(=O)c1ccc(F)cc1)c1c(N)n(Cc2ccccc2)c(=O)[nH]c1=O` gave TGFb inhibitor 15%, HepG2 viability -1%, DT40 TDP1 CPT 14%, ATXN2 expr inh 9%, DT40 TDP1 no CPT -5% and ATXN viability inactive.
O=C(Nc1cccc(-c2nnc(-c3ccccc3)o2)c1)C1CCCCC1 was read as TGFb inhibitor 1%, HepG2 viability -8%, DT40 TDP1 CPT inconclusive, ATXN2 expr inh 17%, DT40 TDP1 no CPT 18µM* and ATXN viability inactive.
`O=C(COc1coc(CN2CCCc3ccccc32)cc1=O)Nc1ccccc1` gave TGFb inhibitor -21%, HepG2 viability -22%, DT40 TDP1 CPT inconclusive, ATXN2 expr inh -14%, DT40 TDP1 no CPT 5.8µM* and ATXN viability inactive.
Screening O=C(CSc1nnc(SCc2ccccc2)s1)N/N=C/C=C/c1ccccc1[N+](=O)[O-] returned TGFb inhibitor 19%, HepG2 viability 2%, DT40 TDP1 CPT inconclusive, ATXN2 expr inh 4%, DT40 TDP1 no CPT 16µM* and ATXN viability inactive.
For COc1ccccc1CNC(=O)COC(=O)COc1ccccc1Cc1ccccc1 the results were TGFb inhibitor -5%, HepG2 viability -6%, DT40 TDP1 CPT 7%, ATXN2 expr inh -1%, DT40 TDP1 no CPT inconclusive and ATXN viability inactive.
For COC(=O)C1=C[C@@H](C(=O)OC)C2C3=C(C(=O)[C@]2(CC(C)C)NC(=O)c2ccccc2)[C@H](C)n2c(=O)n(-c4ccccc4)c(=O)n2[C@@H]3C1 (some centres not stated) the results were TGFb inhibitor inconclusive and HepG2 viability -11%.
For O=C(OCc1ccccc1)N1CCC2CC1c1cc(N3CCN(S(=O)(=O)c4cccc5ccccc45)CC3)ccc12 (configuration not stated) the results were TGFb inhibitor 0%, HepG2 viability 10%, DT40 TDP1 CPT -22%, ATXN2 expr inh 7%, DT40 TDP1 no CPT inconclusive and ATXN viability inactive.
Oc1ccc(C[C@@H]2CNCCN2CCC23CC4CC(CC(C4)C2)C3)cc1 was read as TGFb inhibitor inconclusive, HepG2 viability -108%, DT40 TDP1 CPT 16µM*, ATXN2 expr inh 0%, DT40 TDP1 no CPT 13µM* and ATXN viability inconclusive.
`CN(c1ccccc1)S(=O)(=O)c1ccc(NC(=O)c2ccc(-c3ccccc3)cc2)cc1` gave TGFb inhibitor -19%, HepG2 viability -1%, DT40 TDP1 CPT 21µM*, ATXN2 expr inh inconclusive, DT40 TDP1 no CPT inconclusive and ATXN viability inactive.
Cc1cccc(-n2c(O)c(C=NC3CCS(=O)(=O)C3)c3ccccc3c2=O)c1 (configuration not stated) was read as TGFb inhibitor 0%, HepG2 viability -2%, DT40 TDP1 CPT 13µM*, ATXN2 expr inh 1%, DT40 TDP1 no CPT inconclusive and ATXN viability inconclusive.
CCCCn1c(CNC(=O)C23CC4CC(CC(C4)C2)C3)nnc1SCC(=O)Nc1ccc(F)cc1 was read as TGFb inhibitor inconclusive, HepG2 viability -36%, DT40 TDP1 CPT inconclusive, ATXN2 expr inh inconclusive, DT40 TDP1 no CPT inconclusive and ATXN viability inconclusive.
Screening CC(C)(C)OC(=O)NCCCC[C@H](NC(=O)c1nc[nH]c1C(=O)NCc1ccccc1)C(=O)OC(C)(C)C returned TGFb inhibitor inconclusive, HepG2 viability -2%, DT40 TDP1 CPT inconclusive, ATXN2 expr inh inconclusive, DT40 TDP1 no CPT inconclusive and ATXN viability inconclusive.
